From PubChem BioAssay (NCATS)
Inconclusive results are not listed. The source made the active and inactive calls. Unless noted, calls come from the whole dose curve; as a rule, active = well fitted curve in the direction sought with a large enough effect; inconclusive = small, poorly fitted or top-dose-only effect, or another doubt; inactive = no such curve, though single readings can be large; an effect the other way counts as inactive or inconclusive.

What was measured:
[1] = target: Alpha-galactosidase A (Homo sapiens) (UniProt P06280); assay: Counterscreen for Glucocerebrosidase Inhibitors: qHTS Assay for Human alpha-Galactosidase at pH 4.5 (AID 992); conditions: purified enzyme, fluorogenic substrate; series mostly up to 76.9 µM
In short: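 Enzyme at 2 nM final was combined with compound (0.7 nM to 77 uM) and 80 uM 4-methylumbelliferyl alpha-D-galactopyranoside in 50 mM citric acid, 0.005% Tween-20, pH 4.5. After 20 min at room temperature, fluorescence was read (Ex 365/Em 440 nm); AC50 came from Hill fits.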

[2] = Validation of Assay for Modulators of Lamin A Splicing (AID 1459; active = well fitted curve in the direction sought with a large enough effect in the signal ratio; the % refers to the signal ratio;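 note: cells exposed to compound for two days before reading; ratio rise marks activators and ratio drop marks inhibitors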); conditions: Lamin A splicing dual RFP/GFP fluorescence reporter; series mostly up to 9.22 µM
In short: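 Dual-reporter HeLa S3 line (lamin A-EGFP minigene, DsRed2) treated with compounds 48 hrs, 0.5% DMSO final. Endpoint: EGFP/DsRed2 total intensity ratio from laser-scanning microplate cytometry.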

[3] = target: DNA repair nuclease/redox regulator APEX1 (Homo sapiens) (UniProt P27695); assay: qHTS Validation Assay for Inhibitors of the Human Apurinic/apyrimidinic Endonuclease 1 (APE1) (AID 1705;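 note: TAMRA fluorescence gain over two minutes as APE1 cuts a quenched THF abasic duplex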); conditions: purified APE1 endonuclease activity, fluorescence, titration; series mostly up to 57.1 µM
In short: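 Substrate: 50 nM final fluorophore/quencher THF-abasic duplex. Enzyme preincubated with compounds 15 min, RT. Progress derived from fluorescence difference, third minus first kinetic read.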

[4] = Counterscreen for APE1 Inhibitors: Fluorescent Dye Displacement Validation Assay (AID 1707); conditions: fluorescent dye displacement from DNA; series mostly up to 57.1 µM
In short: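 Thiazole Orange displacement from dsDNA: 250 nM ThO with 50 nM TAMRA-labelled abasic-site (tetrahydrofuran) duplex in 50 mM Tris-HCl pH7.5, 50mM NaCl, 2 mM MgCl2, 0.01% Tween-20. Loss of endpoint fluorescence (ex 480 nm, em 540 nm) flags DNA binders.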

[5] = target: Endonuclease 4 (Escherichia coli (strain K12)) (UniProt P0A6C1); assay: Counterscreen for APE1 Inhibitors: qHTS Validation Assay for Inhibitors of Endonuclease IV (AID 1708); conditions: E. coli endonuclease IV, DNA cleavage fluorescence; series mostly up to 57.1 µM
In short: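 2 nM enzyme was preincubated with compounds for 15 min at room temperature in 50 mM Tris-HCl pH 7.5, 50 mM NaCl, 2 mM MgCl2, 1 mM DTT, 0.01% Tween-20. 50 nM THF-abasic TAMRA/BHQ-2 duplex substrate started the reaction.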

[6] = qHTS for differential inhibitors of proliferation of Plasmodium falciparum line 7G8 (AID 1815); conditions: Plasmodium falciparum 7G8 proliferation inhibition; series mostly up to 28.7 µM;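 note: parasite growth measured after three days of incubation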; note: potency is the fitted concentration of half-maximal effect
[7] = qHTS for differential inhibitors of proliferation of Plasmodium falciparum line GB4 (AID 1816); conditions: Potency: Plasmodium falciparum GB4 proliferation inhibition; series mostly up to 28.7 µM;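 note: parasite growth measured after 72 h incubation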; note: potency is the fitted concentration of half-maximal effect
[8] = qHTS for differential inhibitors of proliferation of Plasmodium falciparum line 3D7 (AID 1876); note: potency is the fitted concentration of half-maximal effect; conditions: P. falciparum 3D7 proliferation inhibition; series mostly up to 28.7 µM
[9] = qHTS for differential inhibitors of proliferation of Plasmodium falciparum line Dd2 (AID 1882); conditions: Potency: Plasmodium falciparum Dd2 proliferation inhibition; series mostly up to 28.7 µM; note: nearly all actives have a fitted effect of over 65% in size; note: potency is the fitted concentration of half-maximal effect
In short: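 SYBR Green I DNA fluorescence read-out, ex 485/em 535 nm. Signals were normalized to 0.29 uM artemisinin and DMSO wells, then corrected using vehicle-only plates flanking each stack. Parasite growth ran 72 h in erythrocytes before lysis.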

[10] = qHTS for differential inhibitors of proliferation of Plasmodium falciparum line W2 (AID 1883); conditions: Potency: Plasmodium falciparum W2 proliferation inhibition; series mostly up to 28.7 µM;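 note: parasites grown with compound for 72 h before lysis and staining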; note: potency is the fitted concentration of half-maximal effect
[11] = qHTS for differential inhibitors of proliferation of Plasmodium falciparum line HB3 (AID 1886); conditions: Potency: Plasmodium falciparum HB3 proliferation inhibition; series mostly up to 28.7 µM;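 note: parasites grown with compound for 72 h before SYBR Green readout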; note: potency is the fitted concentration of half-maximal effect
[12] = target: Ferritin light chain (Equus caballus) (UniProt P02791); assay: qHTS Validation Assay for Identification of Novel General Anesthetics (AID 2323); conditions: horse apoferritin, anesthetic-site fluorescent probe displacement; series mostly up to 76.9 µM
In short: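 Normalized fluorescence response, scaled between free 1-AMA and 1-AMA/apoferritin complex, fitted to a four-parameter Hill equation for concentration-effect values. Binding mix: 10 uM horse-spleen apoferritin, 50% saturated 1-AMA in PBS; read 380/535 nm after 10 min.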

[13] = target: ATP-dependent DNA helicase Q1 (Homo sapiens) (UniProt P46063); assay: qHTS Validation Assay for Inhibitors of RecQ-Like Dna Helicase 1 (RECQ1) (AID 2353); conditions: recombinant RECQ1 helicase DNA unwinding assay; series mostly up to 25.6 µM
In short: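 50 nM RECQ1T1 preincubated 15 min with compound in Tris pH 8.0 buffer with MgCl2, DTT, Tween-20 and 2.5 ug/ml poly(dI-dC); started with 200 nM TAMRA/BHQ-2 forked duplex and 2 mM ATP. Unwinding read as fluorescence (525/598 nm), two reads 2 h apart.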

[14] = target: RecQ-like DNA helicase BLM (Homo sapiens) (UniProt P54132); assay: qHTS Validation Assay for Inhibitors of Bloom's syndrome helicase (BLM) (AID 2364); conditions: BLM helicase DNA unwinding, fluorescence, in vitro; series mostly up to 57.1 µM
In short: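 BLM 50 nM in 25 mM Tris-HCl pH 8.0, 5 mM NaCl, 2 mM MgCl2, 1 mM DTT, 0.01% Tween-20, 2.5 ug/ml poly(dI-dC); 15 min cpd preinc, RT. Start: 200 nM forked DNA + 2 mM ATP (final). TAMRA read, 2 reads 2 h apart.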

[15] = Validation screen for small molecules that induce DNA re-replication in MCF 10A normal breast cells (AID 463097); conditions: MCF 10A cells, DNA re-replication phenotype imaging; series mostly up to 46.1 µM; note: nearly all actives have a fitted effect of over 60% in size
In short: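 Following 48 hr compound incubation (37 C, 5% CO2), MCF 10A cells receive Hoechst for 40 min at 37 C. Nuclei are then scanned (excitation 405 nm, emission 500-530 nm) for total fluorescence intensity.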

[16] = target: M-phase phosphoprotein 8 (Homo sapiens) (UniProt Q99549); assay: qHTS Validation Assay for Inhibitors for MPP8 Chromodomain Interactions with Methylated Histone Tails (AID 488949); conditions: AlphaScreen MPP8 binding to H3K9me3 peptide; series mostly up to 114 µM; note: nearly all actives have a fitted effect of over 55% in size; note: potency is the fitted concentration of half-maximal effect
In short: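 Chemiluminescent proximity assay: histidine-tag capture via nickel acceptor beads, biotin peptide via streptavidin donor beads. Protein and peptide each at 50 nM, pH 7.4, with 30 min incubations at room temperature for complex formation, compound exposure and bead binding.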

[17] = target: Thyrotropin receptor (Homo sapiens) (UniProt P16473); assay: qHTS Assay for Antagonists of the Thyroid Stimulating Hormone Receptor (AID 488980); conditions: TSHR-expressing cells, cAMP antagonist read-out; series mostly up to 57.5 µM
In short: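 Inhibition of TSH-stimulated cAMP accumulation was quantified by homogeneous time-resolved FRET in TSHR-transfected HEK293 cells. Agonist: TSH, 4 nM final (EC80).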

[18] = target: Galactokinase (Homo sapiens) (UniProt P51570); assay: qHTS Validation Assay for Inhibitors of Human Galactokinase (GALK) (AID 493189); conditions: purified human GALK enzyme activity, qHTS 7-point titration; series mostly up to 57.5 µM
In short: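 Enzyme activity is inferred from ATP consumption: human GALK phosphorylates galactose (100 uM) using 35 uM ATP for 1 h at room temperature, and luciferase-based Kinase-Glo Plus reports unconsumed ATP.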

[19] = Validation screen for small molecules that induce DNA re-replication in SW480 colon adenocarcinoma cells (AID 504364); conditions: DNA re-replication phenotype (high-content imaging); series mostly up to 46.1 µM
In short: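 SW480 cells seeded at 250 per well were exposed to compound or DMSO for 48 hr at 37 C, 5% CO2, then stained with Hoechst for 40 min. DNA content per nucleus was imaged (405 nm ex, 500-530 nm em).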

[20] = NCATS anti-infectives library activity on HEK293 viability as a counter-qHTS vs the C. elegans viability qHTS (AID 1745854); conditions: HEK293 viability counter-screen; series mostly up to 41.8 µM
In short: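 HEK293 cells, 1500 per well, exposed 24 hr at 37C in 5% CO2 to compounds in a 1:5 titration, up to 41.7 uM final. Viability read as CellTiter-Glo luminescence after 10 min at room temperature.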

Measured: Potency

Alpha-galactosidase A (Homo sapiens), sequence (P06280 whole entry, looked up): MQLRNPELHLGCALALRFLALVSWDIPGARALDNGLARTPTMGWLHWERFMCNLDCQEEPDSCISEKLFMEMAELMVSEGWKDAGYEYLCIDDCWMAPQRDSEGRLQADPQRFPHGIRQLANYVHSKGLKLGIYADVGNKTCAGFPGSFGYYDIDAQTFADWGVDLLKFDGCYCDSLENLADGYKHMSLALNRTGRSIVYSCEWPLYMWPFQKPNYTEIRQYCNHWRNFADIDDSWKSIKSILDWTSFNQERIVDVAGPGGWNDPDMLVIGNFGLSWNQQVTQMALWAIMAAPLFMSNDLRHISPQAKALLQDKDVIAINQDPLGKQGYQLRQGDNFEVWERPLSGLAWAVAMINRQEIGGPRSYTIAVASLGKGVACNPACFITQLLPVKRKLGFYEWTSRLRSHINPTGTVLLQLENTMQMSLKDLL
DNA repair nuclease/redox regulator APEX1 (Homo sapiens), sequence (P27695 whole entry, looked up): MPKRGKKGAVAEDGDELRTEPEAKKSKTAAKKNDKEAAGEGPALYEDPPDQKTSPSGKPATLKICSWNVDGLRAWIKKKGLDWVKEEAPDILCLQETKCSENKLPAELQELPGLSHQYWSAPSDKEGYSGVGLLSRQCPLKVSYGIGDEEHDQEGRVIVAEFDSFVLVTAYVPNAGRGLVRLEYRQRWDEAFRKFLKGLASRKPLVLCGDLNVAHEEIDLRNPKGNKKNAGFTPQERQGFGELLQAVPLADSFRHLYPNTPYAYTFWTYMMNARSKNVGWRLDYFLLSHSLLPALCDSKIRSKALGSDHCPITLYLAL
Thyrotropin receptor (Homo sapiens), sequence (P16473 whole entry, looked up): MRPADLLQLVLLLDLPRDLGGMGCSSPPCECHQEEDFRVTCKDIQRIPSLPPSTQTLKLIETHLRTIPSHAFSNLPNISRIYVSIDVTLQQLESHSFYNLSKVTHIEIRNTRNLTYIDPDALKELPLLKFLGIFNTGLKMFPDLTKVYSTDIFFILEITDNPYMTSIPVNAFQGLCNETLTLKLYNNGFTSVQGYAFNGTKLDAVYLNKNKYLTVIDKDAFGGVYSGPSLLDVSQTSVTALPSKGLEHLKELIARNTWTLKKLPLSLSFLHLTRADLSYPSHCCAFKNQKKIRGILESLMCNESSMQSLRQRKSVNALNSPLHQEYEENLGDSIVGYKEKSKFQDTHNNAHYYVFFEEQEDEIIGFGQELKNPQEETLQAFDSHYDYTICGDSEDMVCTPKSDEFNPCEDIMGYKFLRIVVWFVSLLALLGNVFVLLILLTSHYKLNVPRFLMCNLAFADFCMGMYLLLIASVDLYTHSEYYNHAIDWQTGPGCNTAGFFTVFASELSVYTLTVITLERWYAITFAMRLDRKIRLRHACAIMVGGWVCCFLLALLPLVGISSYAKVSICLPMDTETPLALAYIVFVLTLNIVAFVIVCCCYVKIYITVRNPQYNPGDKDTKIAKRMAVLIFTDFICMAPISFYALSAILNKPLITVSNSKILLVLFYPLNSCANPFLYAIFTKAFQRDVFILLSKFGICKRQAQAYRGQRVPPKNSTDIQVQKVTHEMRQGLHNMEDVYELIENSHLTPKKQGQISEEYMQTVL
RecQ-like DNA helicase BLM (Homo sapiens), sequence (P54132 whole entry, looked up): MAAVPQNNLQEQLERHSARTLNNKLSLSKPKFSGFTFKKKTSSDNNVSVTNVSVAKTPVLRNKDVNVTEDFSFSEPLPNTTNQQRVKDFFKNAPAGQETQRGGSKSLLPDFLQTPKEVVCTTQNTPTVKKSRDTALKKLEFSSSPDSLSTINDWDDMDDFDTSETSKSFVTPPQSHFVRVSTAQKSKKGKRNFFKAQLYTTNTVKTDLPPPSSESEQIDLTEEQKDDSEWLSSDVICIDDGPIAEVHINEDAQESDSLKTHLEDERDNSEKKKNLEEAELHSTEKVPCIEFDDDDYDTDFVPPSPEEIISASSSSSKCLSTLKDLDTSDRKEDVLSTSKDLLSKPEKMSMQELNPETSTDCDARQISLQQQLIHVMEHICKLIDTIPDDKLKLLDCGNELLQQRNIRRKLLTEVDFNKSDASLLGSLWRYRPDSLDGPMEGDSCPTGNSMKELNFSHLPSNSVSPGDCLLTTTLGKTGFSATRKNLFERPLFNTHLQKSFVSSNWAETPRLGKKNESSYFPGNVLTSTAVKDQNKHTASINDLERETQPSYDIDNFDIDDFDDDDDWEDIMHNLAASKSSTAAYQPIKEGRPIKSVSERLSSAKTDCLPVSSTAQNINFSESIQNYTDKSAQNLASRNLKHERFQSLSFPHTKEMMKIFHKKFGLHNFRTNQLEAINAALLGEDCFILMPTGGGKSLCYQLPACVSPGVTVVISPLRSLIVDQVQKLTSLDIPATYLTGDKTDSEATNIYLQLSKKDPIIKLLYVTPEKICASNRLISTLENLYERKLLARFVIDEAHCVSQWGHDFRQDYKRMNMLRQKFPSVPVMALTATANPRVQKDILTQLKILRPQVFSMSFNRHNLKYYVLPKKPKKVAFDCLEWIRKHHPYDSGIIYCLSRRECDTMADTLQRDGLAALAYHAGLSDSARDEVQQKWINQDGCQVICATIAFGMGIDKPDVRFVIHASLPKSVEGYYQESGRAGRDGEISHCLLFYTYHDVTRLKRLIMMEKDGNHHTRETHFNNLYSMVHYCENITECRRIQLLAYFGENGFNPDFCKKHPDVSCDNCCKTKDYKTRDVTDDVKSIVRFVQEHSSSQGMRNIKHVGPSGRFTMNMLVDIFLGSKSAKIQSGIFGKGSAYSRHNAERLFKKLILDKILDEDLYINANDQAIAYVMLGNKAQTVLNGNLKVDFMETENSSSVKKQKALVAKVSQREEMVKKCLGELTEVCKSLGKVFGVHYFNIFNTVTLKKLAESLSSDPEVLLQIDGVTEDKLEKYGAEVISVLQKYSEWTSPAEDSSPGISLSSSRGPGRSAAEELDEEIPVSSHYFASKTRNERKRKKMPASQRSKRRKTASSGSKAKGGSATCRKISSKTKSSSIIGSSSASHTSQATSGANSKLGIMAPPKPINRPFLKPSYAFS
Ferritin light chain (Equus caballus), sequence (P02791 2-175 limits assumed): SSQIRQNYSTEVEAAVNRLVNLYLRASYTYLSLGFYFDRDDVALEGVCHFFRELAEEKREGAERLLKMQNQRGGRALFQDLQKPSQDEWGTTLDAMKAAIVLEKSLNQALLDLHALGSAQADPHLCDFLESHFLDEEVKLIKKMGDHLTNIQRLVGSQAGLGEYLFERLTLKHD
ATP-dependent DNA helicase Q1 (Homo sapiens), sequence (P46063 whole entry, looked up): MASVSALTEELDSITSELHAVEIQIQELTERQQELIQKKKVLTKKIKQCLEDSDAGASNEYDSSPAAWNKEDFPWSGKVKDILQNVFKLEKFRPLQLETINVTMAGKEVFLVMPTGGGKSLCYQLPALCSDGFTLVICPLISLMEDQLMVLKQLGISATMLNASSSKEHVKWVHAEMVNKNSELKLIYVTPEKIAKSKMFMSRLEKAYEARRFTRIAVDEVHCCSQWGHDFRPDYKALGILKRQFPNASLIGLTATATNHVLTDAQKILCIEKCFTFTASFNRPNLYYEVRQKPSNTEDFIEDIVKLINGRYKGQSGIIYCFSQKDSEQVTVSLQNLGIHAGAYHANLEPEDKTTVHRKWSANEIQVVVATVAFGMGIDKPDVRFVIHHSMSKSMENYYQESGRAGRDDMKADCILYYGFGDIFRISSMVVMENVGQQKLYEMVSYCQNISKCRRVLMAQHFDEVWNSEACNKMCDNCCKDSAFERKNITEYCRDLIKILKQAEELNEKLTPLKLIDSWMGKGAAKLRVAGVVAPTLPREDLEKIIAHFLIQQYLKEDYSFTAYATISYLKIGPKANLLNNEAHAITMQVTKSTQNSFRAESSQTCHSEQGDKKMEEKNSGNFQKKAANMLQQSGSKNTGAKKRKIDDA
M-phase phosphoprotein 8 (Homo sapiens), sequence (Q99549 whole entry, looked up): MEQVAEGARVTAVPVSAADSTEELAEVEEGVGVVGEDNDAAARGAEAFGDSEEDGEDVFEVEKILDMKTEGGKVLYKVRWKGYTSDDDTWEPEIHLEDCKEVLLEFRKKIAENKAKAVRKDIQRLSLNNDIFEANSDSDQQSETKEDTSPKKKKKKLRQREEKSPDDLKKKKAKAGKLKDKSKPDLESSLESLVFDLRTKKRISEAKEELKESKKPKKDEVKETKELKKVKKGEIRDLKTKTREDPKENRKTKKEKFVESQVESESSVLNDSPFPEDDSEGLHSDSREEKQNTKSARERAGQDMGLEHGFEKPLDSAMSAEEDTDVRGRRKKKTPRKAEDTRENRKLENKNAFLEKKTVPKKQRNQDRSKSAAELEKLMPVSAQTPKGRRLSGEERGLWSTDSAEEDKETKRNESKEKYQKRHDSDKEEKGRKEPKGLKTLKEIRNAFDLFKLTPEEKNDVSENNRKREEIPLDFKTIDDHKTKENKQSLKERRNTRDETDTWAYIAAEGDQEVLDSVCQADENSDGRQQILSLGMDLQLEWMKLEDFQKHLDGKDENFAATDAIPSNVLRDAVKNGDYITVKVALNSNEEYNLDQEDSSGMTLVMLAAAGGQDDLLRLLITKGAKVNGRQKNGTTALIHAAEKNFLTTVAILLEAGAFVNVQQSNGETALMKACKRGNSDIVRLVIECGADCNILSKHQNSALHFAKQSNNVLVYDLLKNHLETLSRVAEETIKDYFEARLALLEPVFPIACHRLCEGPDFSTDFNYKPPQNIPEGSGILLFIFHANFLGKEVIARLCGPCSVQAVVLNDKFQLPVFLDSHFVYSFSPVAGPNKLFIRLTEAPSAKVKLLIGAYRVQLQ
Galactokinase (Homo sapiens), sequence (P51570 whole entry, looked up): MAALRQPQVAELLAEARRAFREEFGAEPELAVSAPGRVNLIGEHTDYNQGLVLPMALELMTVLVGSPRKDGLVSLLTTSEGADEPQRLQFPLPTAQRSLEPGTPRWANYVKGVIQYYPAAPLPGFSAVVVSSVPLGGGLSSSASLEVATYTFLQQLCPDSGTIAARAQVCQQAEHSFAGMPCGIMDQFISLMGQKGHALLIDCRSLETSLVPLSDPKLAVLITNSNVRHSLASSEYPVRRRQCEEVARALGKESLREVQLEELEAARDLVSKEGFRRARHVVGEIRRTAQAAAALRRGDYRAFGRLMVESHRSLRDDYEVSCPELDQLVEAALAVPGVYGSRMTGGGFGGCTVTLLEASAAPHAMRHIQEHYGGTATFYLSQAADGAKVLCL

CN(C)CCCCSC(=N)N
active: [16] 50.1 µM
inactive: [1] | [2] | [3] | [4] | [5] | [6] | [7] | [8] | [9] | [10] | [11] | [12] | [13] | [14] | [15] | [17] | [18] | [19]

COc1c(O)cc2oc(-c3ccccc3)cc(=O)c2c1O
inactive: [20]

CC1(C)CC[C@]2(C(=O)O)CC[C@]3(C)C(=CC[C@@H]4[C@@]5(C)C[C@@H](O)[C@H](O)C(C)(C)[C@@H]5CC[C@]43C)[C@@H]2C1
inactive: [20]

C=CCN1CCc2cc(O)c(O)cc2[C@H](c2ccccc2)C1
inactive: [1]

Cc1ccc(OCC(O)C(C)NC(C)C)c2c1CCC2 (configuration not stated)
inactive: [2] | [3] | [4] | [5] | [12] | [13] | [14] | [15] | [16] | [17] | [18] | [19]
active: [6] 2.82 µM | [7] 2.82 µM | [8] 11.2 µM | [9] 12.6 µM | [10] 1.58 µM | [11] 11.2 µM

CC(C)NC[C@@H](O)COc1ccc(CCOCC2CC2)cc1
inactive: [1]

Cc1cccc(/C=C\c2ccccc2)n1
inactive: [1]
